Reference: PubChem BioAssay AID1159580 (chemical genetic matrix, 2015)
In all, about 5,500 compounds went through this assay and about 2,000 (36%) were called active. Inconclusive results (about 18%) are left out. Rule as the data show it: active = normalized growth mostly below about 0.91 (no sharp cut-off); inconclusive = no clear call, values can overlap the other calls; inactive = mostly above about 0.92. Some of the results follow.

Experiment: chemical genetic growth profiling, strain panel (AID 1159580);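 also: tested at 20 µM; growth read once vehicle control cultures reached saturation at 30 °C; 1 = growth at the plate median or of vehicle wells; lower values mean less growth of the strain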
Conditions: growth OD

Measured: normalized growth

Cc1onc(-c2ccccc2Cl)c1C(=O)N[C@@H]1C(=O)N2[C@@H]1SC(C)(C)[C@@H]2C(=O)O
inactive: S. cerevisiae deletion strains, locus YJR066W, strain TOR1, stronger effect = lower value 0.986 | S. cerevisiae deletion strains, locus YKL009W, strain mrt4, stronger effect = lower value 1.02 | S. cerevisiae deletion strains, locus YKL068W, stronger effect = lower value 1.02 | S. cerevisiae deletion strains, locus YKL085W, strain MDH1 (second series), stronger effect = lower value 1.02 | S. cerevisiae deletion strains, locus YKL085W, strain MDH1, stronger effect = lower value 1.02 | S. cerevisiae deletion strains, locus YKL160W, strain elf1, stronger effect = lower value 1.02 | S. cerevisiae deletion strains, locus YKL190W, strain CNB1, stronger effect = lower value 1.01 | S. cerevisiae deletion strains, locus YKR001C, strain vps1, stronger effect = lower value 1.03 | S. cerevisiae deletion strains, locus YKR026C, strain gcn3, stronger effect = lower value 1.05 | S. cerevisiae deletion strains, locus YKR091W, strain srl3, stronger effect = lower value 1.02 | S. cerevisiae deletion strains, locus YLL001W, strain dnm1, stronger effect = lower value 1.02 | S. cerevisiae deletion strains, locus YLL026W, stronger effect = lower value 1.01 | S. cerevisiae deletion strains, locus YLL041C, strain sdh2, stronger effect = lower value 1.02 | S. cerevisiae deletion strains, locus YLR027C, strain aat2, stronger effect = lower value 1.01 | S. cerevisiae deletion strains, locus YLR039C, strain RIC1, stronger effect = lower value 1.02 | S. cerevisiae deletion strains, locus YLR058C, strain SHM2, stronger effect = lower value 1.02 | S. cerevisiae deletion strains, locus YLR102C, strain apc9, stronger effect = lower value 1.03 | S. cerevisiae deletion strains, locus YLR113W, strain HOG1, stronger effect = lower value 1.05 | S. cerevisiae deletion strains, locus YLR221C, strain rsa3, stronger effect = lower value 0.979 | S. cerevisiae deletion strains, locus YLR258W, strain gsy2, stronger effect = lower value 1.02 | S. cerevisiae deletion strains, locus YLR262C, strain YPT6 (second series), stronger effect = lower value 1 | S. cerevisiae deletion strains, locus YLR262C, strain YPT6, stronger effect = lower value 1.01 | S. cerevisiae deletion strains, locus YLR268W, strain sec22, stronger effect = lower value 1.04 | S. cerevisiae deletion strains, locus YLR320W, strain mms22, stronger effect = lower value 1 | S. cerevisiae deletion strains, locus YLR330W, strain CHS5, stronger effect = lower value 1.01 | S. cerevisiae deletion strains, locus YLR342W, strain FKS1 (second series), stronger effect = lower value 1.02 | S. cerevisiae deletion strains, locus YLR342W, strain FKS1, stronger effect = lower value 1.02 | S. cerevisiae deletion strains, locus YLR357W, strain rsc2, stronger effect = lower value 1.03 | S. cerevisiae deletion strains, locus YLR370C, strain arc18, stronger effect = lower value 1.02 | S. cerevisiae deletion strains, locus YLR371W, strain rom2, stronger effect = lower value 1.03 | S. cerevisiae deletion strains, locus YLR384C, strain iki3, stronger effect = lower value 1.02 | S. cerevisiae deletion strains, locus YLR418C, strain cdc73, stronger effect = lower value 1.04 | S. cerevisiae deletion strains, locus YML016C, strain PPZ1, stronger effect = lower value 1.01 | S. cerevisiae deletion strains, locus YML032C, strain rad52, stronger effect = lower value 1.01 | S. cerevisiae deletion strains, locus YML120C, strain ndi1, stronger effect = lower value 1.04 | S. cerevisiae deletion strains, locus YML124C, strain tub3, stronger effect = lower value 1.03 | S. cerevisiae deletion strains, locus YMR058W, strain fet3, stronger effect = lower value 1.04 | S. cerevisiae deletion strains, locus YMR078C, strain ctf18, stronger effect = lower value 1.04 | S. cerevisiae deletion strains, locus YMR125W, strain sto1, stronger effect = lower value 1.04 | S. cerevisiae deletion strains, locus YMR129W, stronger effect = lower value 1.01 | S. cerevisiae deletion strains, locus YMR205C, strain PFK2, stronger effect = lower value 1.04 | S. cerevisiae deletion strains, locus YMR223W, strain ubp8, stronger effect = lower value 1.02 | S. cerevisiae deletion strains, locus YMR231W, strain pep5, stronger effect = lower value 1.02 | S. cerevisiae deletion strains, locus YMR263W, strain SAP30, stronger effect = lower value 1.02 | S. cerevisiae deletion strains, locus YMR307W, strain GAS1, stronger effect = lower value 1.03 | S. cerevisiae deletion strains, locus YNL067W, strain RPL9B, stronger effect = lower value 1.02 | S. cerevisiae deletion strains, locus YNL071W, strain lat1, stronger effect = lower value 1.01 | S. cerevisiae deletion strains, locus YNL153C, strain GIM3, stronger effect = lower value 1.01 | S. cerevisiae deletion strains, locus YNL183C, strain NPR1, stronger effect = lower value 0.968 | S. cerevisiae deletion strains, locus YNL209W, strain ssb2, stronger effect = lower value 1.01 | S. cerevisiae deletion strains, locus YNL233W, strain BNI4, stronger effect = lower value 1.01 | S. cerevisiae deletion strains, locus YNL248C, strain rpa49, stronger effect = lower value 0.948 | S. cerevisiae deletion strains, locus YNL250W, strain rad50, stronger effect = lower value 1.01 | S. cerevisiae deletion strains, locus YNL271C, strain bni1, stronger effect = lower value 1.03 | S. cerevisiae deletion strains, locus YNL298W, strain CLA4, stronger effect = lower value 1.04 | S. cerevisiae deletion strains, locus YNL307C, strain MCK1, stronger effect = lower value 1.04 | S. cerevisiae deletion strains, locus YNL322C, strain KRE1 (second series), stronger effect = lower value 1.01 | S. cerevisiae deletion strains, locus YNL322C, strain KRE1, stronger effect = lower value 1 | S. cerevisiae deletion strains, locus YNR049C, strain mso1, stronger effect = lower value 1.02 | S. cerevisiae deletion strains, locus YNR052C, strain pop2, stronger effect = lower value 1.01 | S. cerevisiae deletion strains, locus YOL012C, strain htz1 1.96 | S. cerevisiae deletion strains, locus YOL147C, strain pex11, stronger effect = lower value 1.03 | S. cerevisiae deletion strains, locus YOR001W, strain rrp6, stronger effect = lower value 1.04 | S. cerevisiae deletion strains, locus YOR061W, strain CKA2, stronger effect = lower value 1.01 | S. cerevisiae deletion strains, locus YOR069W, strain VPS5, stronger effect = lower value 1.01 | S. cerevisiae deletion strains, locus YOR070C, strain gyp1, stronger effect = lower value 1.01 | S. cerevisiae deletion strains, locus YOR080W, strain dia2, stronger effect = lower value 1.03 | S. cerevisiae deletion strains, locus YOR083W, strain WHI5, stronger effect = lower value 1.03 | S. cerevisiae deletion strains, locus YOR106W, strain vam3, stronger effect = lower value 1.03 | S. cerevisiae deletion strains, locus YOR136W, strain idh2, stronger effect = lower value 1.03 | S. cerevisiae deletion strains, locus YOR144C, strain elg1, stronger effect = lower value 1.02 | S. cerevisiae deletion strains, locus YOR184W, strain ser1, stronger effect = lower value 1.03 | S. cerevisiae deletion strains, locus YOR231W, strain MKK1, stronger effect = lower value 1.01 | S. cerevisiae deletion strains, locus YOR265W, strain rbl2, stronger effect = lower value 1.02 | S. cerevisiae deletion strains, locus YOR270C, strain vph1, stronger effect = lower value 1.04 | S. cerevisiae deletion strains, locus YOR290C, strain snf2, stronger effect = lower value 1.01 | S. cerevisiae deletion strains, locus YOR316C, strain cot1, stronger effect = lower value 1.03 | S. cerevisiae deletion strains, locus YPL051W, strain arl3, stronger effect = lower value 1.02 | S. cerevisiae deletion strains, locus YPL055C, strain LGE1, stronger effect = lower value 1.03 | S. cerevisiae deletion strains, locus YPL078C, strain atp4, stronger effect = lower value 1.03 | S. cerevisiae deletion strains, locus YPL106C, strain sse1, stronger effect = lower value 1.03 | S. cerevisiae deletion strains, locus YPL240C, strain hsp82, stronger effect = lower value 1.01 | S. cerevisiae deletion strains, locus YPL241C, strain CIN2, stronger effect = lower value 1 | S. cerevisiae deletion strains, locus YPL256C, strain CLN2, stronger effect = lower value 1.01 | S. cerevisiae deletion strains, locus YPR119W, strain clb2, stronger effect = lower value 1.03 | S. cerevisiae deletion strains, locus YPR141C, strain kar3, stronger effect = lower value 1.04 | S. cerevisiae deletion strains, locus YPR163C, strain tif3, stronger effect = lower value 1.04 | S. cerevisiae deletion strains, locus YPR167C, strain met16, stronger effect = lower value 1.03 | S. cerevisiae deletion strains, strain wtn01, stronger effect = lower value 1.02 | S. cerevisiae strains, strain wild type, stronger effect = lower value 1.01
